Among the data in PubChem BioAssay AID1508600 (Functional Genomics Laboratory (NCATS/FGL), 2020) are z-score values, retold here.

Among all 53,000 sequences or so, about 3,700 (7%) were called active.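 The calls were made as follows: active = gene knockdowns whose robust z-score for IL-1 alpha signal is at least 2 or at most -2, so actives lie on both sides; inactive = the rest.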 Only a selection was taken, and actives are over-represented in it overall.

The assay in a line: Components of the Cytosolic LPS Sensing Pathway: Gene Identification via Genome-wide siRNA Screen.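 Also: robust z of the log signal after scaling to non-targeting control siRNA wells of the plate.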 As to conditions: RAW264.7 macrophages, IL-1a HTRF, actives lie on both sides, screened at 100 nM (by protocol), cells primed 5 h with Pam3CSK4 first. The essentials: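 Cells (RAW264.7, 1×10^4 per well) were transfected with siRNA at 100 nM and cultured 48h at 37 degrees C. Pam3CSK4 was added for 5 hours; LipidA transfection followed for 24 hour. IL-1a was then measured by HTRF.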
On the technique in general: In TR-FRET formats the signal depends on donor and acceptor labels being close together.
Regarding GUGCAUUGUCUUUUGUAGATT against Olfr1095, the z-score was -0.753 (inactive).

Consider GGUCACUAUCUCUGAUUUCTT against Bpifb2, for which the z-score was -1.38 (inactive).

Consider GCAAUCAUUGAAUCCACUCTT against Spag9, for which the z-score was 2.16 (active).

CCAGAUAGGUAAAAAACAATT against Acta2: the z-score is -0.562 (inactive).

Take CCUUUUUGAGGAAUUUGGATT against Scaf8: the z-score was -0.0964 (inactive).

For GGUUCUUCGAAGCAAUAGCTT against Sphkap, the z-score is -0.973 (inactive).

Consider CGUCAAUUCACACCAUUCATT against Gsk3a, for which the z-score is -1.25 (inactive).

On to CGAAAUGAAAACUUCCUGGTT against Mab21l1, for which the z-score is 0.989 (inactive).

Turning to GGUGUGUGGCCAGAAAGUUTT against Sfi1, the z-score is -2.83 (active).

Consider CCAGCUAUGAAUCAGAAUGTT against Bend6, for which the z-score is 2.6 (active).

CCUGCUCUCCUCAUUAUGUTT against Rnls: the z-score is -0.115 (inactive).

Take CCGGAAAUUUCUGAUGGAGTT against Eif4ebp1: the z-score is 2.19 (active).

As for GGAGGAAAGAAGUCCUACATT against Rnase2b, the z-score is -0.835 (inactive).

Regarding GGUGUUCAGGAGAUGAUGCTT against Cdt1, the z-score is 0.0123 (inactive).

Consider GGUCCCAUAUACCAGAUCUTT against Slc3a1, for which the z-score is 1.63 (inactive).

Regarding CGACGCAUUGAGGCAAUCUTT against Camsap3, the z-score was -0.483 (inactive).

GGGAAUCUGAUGAAGAUGGTT against Grin3b: the z-score is -1.56 (inactive).

For the sequence CCAGAACGCGGAGCAAAUUTT against Sec63, the z-score is 2.13 (active).

For the sequence GGUGAUGGAAGUUAGUGUGTT against Bet1, the z-score was -1.34 (inactive).

Consider “GGAUUCGUUCAGCUAAGGGTT against Olfr1023”, for which the z-score is 1.29 (inactive).

On to CGACGAGGAAUAACCUCUCTT against Myh6, for which the z-score was 2.05 (active).

Turning to GCUCAUGACACUCUUCCUGTT against Spib, the z-score is 1.45 (inactive).

In the case of GGACCAGUUAAAGUCACCATT against Atp4b, the z-score was -1.81 (inactive).

Take GGAAAAUGCUCACAUAGUGTT against Pak1ip1: the z-score is 0.442 (inactive).

In the case of GAGUGUCUUGAACACAGCCTT against Olfr635, the z-score was -0.0711 (inactive).

For CCACAUGCCAAAAUAAUACTT against Oxr1, the z-score was -0.771 (inactive).

With GGCUGCAUUACCCAGCUUATT against Olfr853, the z-score was 0.719 (inactive).

With CGAGAUAGAGUCUGGAAUUTT against 1700092C17Rik, the z-score is 3.91 (active).

As for GGCUGAUGCAGACAGUUUCTT against Brap, the z-score is -0.655 (inactive).

Turning to GGACACCACGUUCACCAAGTT against Rbm38, the z-score was -0.36 (inactive).

With GGAACUAUACCAAAGGCAATT against Cfap65, the z-score is -0.198 (inactive).

Regarding GGCUCUUGGAUAUUUCCGATT against Nop9, the z-score is 0.342 (inactive).

On to CCUCAACACUCAGCUCAAUTT against Ifna14, for which the z-score was -2.67 (active).

Consider GCUGAAAACUAGUCAGUCCTT against Epn3, for which the z-score is -1.07 (inactive).

As for CCCAAAUUGAUCCUAGCCUTT against Prkar1b, the z-score is 0.307 (inactive).

In the case of GCUGGUGUGUAACAUCAAUTT against Fut8, the z-score was 0.246 (inactive).

Take ACUUCGUAAAAGAGCACAATT against Platr25: the z-score is 1.02 (inactive).

For GGGAAAAAGAACAAGAUCATT against Cep57l1, the z-score was -0.799 (inactive).

Turning to GGCCCUUACUUCCACAUCATT against Fam104a, the z-score is -0.711 (inactive).

For GGCACAUGGAGUGGACAAGTT against Blvrb, the z-score is 3.2 (active).

On to CCAUUGUGAUCAAGAUAAATT against Cggbp1, for which the z-score was -0.35 (inactive).

For “GGACGACAACGACAUCAUGTT against Sfrp2”, the z-score is 0.475 (inactive).

With GGUGUCUUAUGAGCAAUAUTT against Pdcd6, the z-score is -1.12 (inactive).

For GGCAGUGCCAAUGAACAAGTT against Elob, the z-score is 0.591 (inactive).

Take CCCUGGACUAAGGAUCACCTT against Cops5: the z-score is -1.2 (inactive).

Turning to GGAUCCAGACUUAAGCUUATT against Zgpat, the z-score is 2.57 (active).

Consider CCAAGCGAAAUCGAGGUGUTT against Omt2b, for which the z-score is 0.931 (inactive).

Turning to CGUAUCUUAUAUCAGGAAATT against Trem1, the z-score was 0.513 (inactive).

With GGGAAAGAUAAGCUCAAGGTT against Sh2d2a, the z-score is 1.32 (inactive).

In the case of GGAUCUGGACUUAAUGCUCTT against Tfeb, the z-score is -0.383 (inactive).

In the case of GGUGCAGUUGAACUUCUACTT against Dnajc1, the z-score was 2.26 (active).

Take CCAAUAACUUCGCUUAUAUTT against Ms4a2: the z-score was -0.389 (inactive).

Take CCAACACUACCAGAGAACGTT against Pfkfb1: the z-score was -0.808 (inactive).

Take CGAGAGUAGCUUGUUGCUGTT against Rhobtb3: the z-score is 0.359 (inactive).

As for GGAUCCUCUCAUUAAGAAATT against Gabra1, the z-score was -1.15 (inactive).

Regarding GCGGGCUUUGCUGAGAUUUTT against Zbtb48, the z-score was 0.604 (inactive).

Consider CGAUGAGCUAAGAGAGUCCTT against Cand2, for which the z-score was 3.09 (active).

Turning to GGUAGAAACUGACCACAUATT against Aifm1, the z-score is 0.917 (inactive).

In the case of GGCACCUACAUCCUUAUUGTT against Ptprn, the z-score is -0.16 (inactive).

Take CCUCCUCUCCUAAAUGCCUTT against Llcfc1: the z-score is -1.23 (inactive).

With GGAGAUCUUAGAGAAAUUATT against Pak1, the z-score is -0.956 (inactive).

Turning to GGGACGAUGUCACUAUUAATT against Myrip, the z-score was 1.31 (inactive).

For the sequence GCCUUGUAGACCAGUUCUATT against 9530085L02Rik, the z-score was 2.15 (active).

For the sequence GGAAGAAUGUAGGAGGAAGTT against Sln, the z-score was 0.246 (inactive).

For GGUUGUUGCGCAAAUUUAATT against Vmn2r7, the z-score was 1.43 (inactive).

For the sequence GGGUGCUGUCAACAUAUGATT against Gabrq, the z-score is 0.67 (inactive).

Take GGUGGACAUGUGGAAUGAUTT against Ubxn11: the z-score is 0.463 (inactive).

Take GGCAGAAACCCUUCUAUGUTT against Bmp8a: the z-score is -1.55 (inactive).

Turning to GGAGAUGAUUUCCUACUUCTT against Rasgrp2, the z-score was 3.47 (active).

On to “GGGAUCAGAAAAGUUAACATT against Acaca”, for which the z-score is 0.785 (inactive).

Regarding GGACAAAACCUCAGUUGAUTT against Bves, the z-score was 1.05 (inactive).

GCCAUGCAAAUCGAUGGGUTT against Rora: the z-score is -2.69 (active).

As for GAGUUCCAGUUUAUCCCUUTT against Klra1, the z-score is -2.06 (active).

For the sequence GGAGUUCAAUCCAACAAAATT against Atxn2l, the z-score was -1.4 (inactive).

Turning to GGAAAGUUCCCAUGUUCUCTT against Mgat4f, the z-score is 1.33 (inactive).

In the case of GAACGGGUUACCAUGUGGUTT against Xkr9, the z-score is 0.546 (inactive).

As to GGCAGUGCUGGCAACAAAUTT against Hsd3b5, the z-score was -0.884 (inactive).

CCCACCACUAUUUAUAUGATT against Dlg2: the z-score is -0.17 (inactive).

For GCCACGACCUGGAACAACUTT against Taf6l, the z-score was -0.479 (inactive).

As for GCUAUGACUCCAACAUGCGTT against Jaml, the z-score was 0.0115 (inactive).

As to CCAGACAUCGUGCUUUACATT against Chrna3, the z-score was 1.42 (inactive).

Take “GGAGCAUAGAAAAGACAAUTT against Grk2”: the z-score was 2.69 (active).

As to GCAGGAGGUUUAUACAGCCTT against Spata5, the z-score is -0.969 (inactive).

With GGACAUUGUCUACAAGUUGTT against Pcgf2, the z-score was 1.12 (inactive).

For GGCAUGAUGAUAUUUGAAATT against Glrp1, the z-score is -0.142 (inactive).

Turning to GGAAUUUUCUCAUGAUCUUTT against Krtap3-3, the z-score is 0.813 (inactive).

As to GGAGACUCCAACUACUUCATT against Sycp1, the z-score is 1.23 (inactive).

On to GGAUCCAGAUACUCCCAAGTT against Camp, for which the z-score was -1.08 (inactive).

Regarding GGACCGCGUUCAAGAAGAATT against Cyp2c37, the z-score is 2.17 (active).

Turning to CCAUUCUACGAGAAUUGUATT against Dync1i2, the z-score is -0.326 (inactive).

As for GGUUACCCAACUUGAAGGATT against Parp16, the z-score was 1.37 (inactive).

For the sequence GGUGUUUACUUCCUCAGAATT against Slc9b2, the z-score is -0.373 (inactive).

On to GGCUUAAAGGUCCUGUGCUTT against Ighmbp2, for which the z-score was -2.89 (active).

GGAAACAACCAUCGAGGUUTT against Cyp4x1: the z-score was -0.31 (inactive).

Turning to GGGUUGUCGUUCAGUUUACTT against Art2a, the z-score was 2.8 (active).

Take GGAGUGAAAUUUACUGGGUTT against Hdgfl3: the z-score is 1.28 (inactive).

For GGAAUGUCACUUUGACUCUTT against Arxes1, the z-score is -0.533 (inactive).

As to CGUGUCAGAACUCGAUCUUTT against Tbcel, the z-score was -0.549 (inactive).

On to GUCCUAAAACGAGUGAGAGTT against Trib3, for which the z-score is -0.793 (inactive).

For the sequence GGGAAUGGCUAAUGUUUAUTT against Stk38l, the z-score was 2.32 (active).

Turning to GGAAGACCAAUAGUACUGCTT against Il1rn, the z-score was -0.0282 (inactive).

UAAGGCCAUCUAGUGGAGATT against C8g: the z-score was -0.199 (inactive).

For the sequence GGAAGUUUACCAGUCUAUCTT against Pik3c2a, the z-score is 1.4 (inactive).

For GCAGCAACAUUCUUUGGAUTT against Adk, the z-score was 0.986 (inactive).

For the sequence AUGCUUUUUGGAGCCAUAUTT against Olfr307, the z-score was 3.07 (active).

As to GCUGAAGGAUCCCAUUAGATT against Cbx2, the z-score is -1.68 (inactive).

With GGUAUAUGUCACCAUACUCTT against Phxr2, the z-score was -1.99 (inactive).
